Experimental data as given in the antibiotic and cytotoxicity screens of Wong et al. (2023).
In all, about 39,000 compounds went through this assay and about 1,500 (3.8%) were called active. The entries come from a sample that favours actives as a whole.

These compounds were tested on HSkMC (human skeletal muscle cells) (assay: cytotoxicity call (relative viability < 0.9)). Details: 10 µM.

| Structure (SMILES) | cytotoxicity call |
| --- | --- |
| C[C@H](CO)N1C[C@H](C)[C@@H](CN(C)Cc2ccc(C(=O)Nc3ccccc3N)cc2)Oc2ccc(NC(=O)CCN3CCOCC3)cc2CC1=O | inactive |
| C[C@@H]1O[C@H](O[C@H]2[C@H](OC(=O)[C@]34CCC(C)(C)C[C@@H]3C3=CC[C@@H]5[C@@]6(C)CC[C@H](O[C@@H]7O[C@@H](C)[C@H](O[C@@H]8OC[C@@H](O)[C@H](O)[C@H]8O)[C@@H](O)[C@H]7O)C(C)(C)[C@@H]6CC[C@@]5(C)[C@]3(C)C[C@@H]4O)OC[C@H](O)[C@H]2O)[C@H](O)[C@H](O)[C@H]1O[C@@H]1O[C@H](CO)[C@@H](O)[C@H](O)[C@H]1O | inactive |
| C[C@@H]1CN([C@@H](C)CO)C(=O)c2cc(NC(=O)Nc3ccc(C(F)(F)F)cc3)ccc2O[C@H]1CN(C)Cc1ccc(Cl)c(Cl)c1 | inactive |
| C[C@H](CO)N1C[C@H](C)[C@H](CN(C)Cc2ccc(Oc3ccccc3)cc2)Oc2ccc(NC(=O)Nc3ccccc3)cc2CC1=O | inactive |
| Cc1noc(C)c1S(=O)(=O)Nc1ccc2c(c1)C(=O)N([C@@H](C)CO)C[C@@H](C)[C@H](CN(C)Cc1ccc(C(F)(F)F)cc1)OCCCC[C@H](C)O2 | inactive |
| C[C@@H](NC(=O)C[C@H]1C=C[C@H](NC(=O)CN2CCOCC2)[C@@H](CO)O1)c1ccccc1 | inactive |
| COc1ccc(S(=O)(=O)N(C)C[C@H]2OCCCC[C@@H](C)Oc3ccc(NC(=O)c4ccccc4)cc3C(=O)N([C@H](C)CO)C[C@@H]2C)cc1 | inactive |
| O=C(N[C@H](NC(=S)Nc1ccc(F)c([N+](=O)[O-])c1)C(Cl)(Cl)Cl)C(c1ccccc1)c1ccccc1 | active |
| C[C@@H]1CN([C@@H](C)CO)C(=O)Cc2cc(NC(=O)CCCCCC(=O)Nc3ccccc3N)ccc2O[C@@H]1CN(C)Cc1ccc(Oc2ccccc2)cc1 | inactive |
| COc1ccc(C#Cc2ccc([C@H]3[C@H]4CN(S(=O)(=O)c5cn(C)cn5)CCCCN4[C@H]3CO)cc2)cc1 | inactive |
| C[C@H](CO)N1C[C@H](C)[C@H](CN(C)S(=O)(=O)c2ccccc2F)Oc2cc(C#Cc3ccccc3)ccc2S1(=O)=O | inactive |
| C[C@@H]1CN([C@@H](C)CO)C(=O)c2cc(NC(=O)Nc3ccc(F)cc3)ccc2O[C@@H]1CN(C)CC1CCCCC1 | inactive |
| Cc1ccc(S(=O)(=O)Nc2ccc3c(c2)C(=O)N([C@@H](C)CO)C[C@H](C)[C@@H](CN(C)Cc2ccc(C(F)(F)F)cc2)OCCCC[C@H](C)O3)cc1 | active |
| C[C@H](CO)N1C[C@H](C)[C@H](CN(C)Cc2ccc(C(=O)O)cc2)Oc2ccc(NS(=O)(=O)c3cn(C)cn3)cc2C1=O | inactive |
| COc1ccc(cc1)CN1CC[C@]2(CC1)CN([C@@H](CO)c1[nH]c3cc(ccc3c12)OC)C(=O)CN(C)C | inactive |
| Cc1ccc(S(=O)(=O)Nc2ccc3c(c2)CC(=O)N([C@@H](C)CO)C[C@@H](C)[C@H](CN(C)Cc2ccc(-c4ccccc4)cc2)O3)cc1 | inactive |
| CS(=O)(=O)N1CCN(Cc2cc3nc(-c4cccc5n[nH]cc45)nc(N4CCOCC4)c3s2)CC1 | active |
| C[C@@H]1CCCCO[C@@H](CN(C)Cc2ccc(Cl)c(Cl)c2)[C@H](C)CN([C@H](C)CO)C(=O)c2cc(NC(=O)Nc3ccc4c(c3)OCO4)ccc2O1 | inactive |
| C[C@H]1CN([C@@H](C)CO)C(=O)c2cccc(NC(=O)Nc3ccc(C(F)(F)F)cc3)c2O[C@@H]1CN(C)Cc1ccc2c(c1)OCO2 | active |
| NC(=O)c1ccc2nc(-c3ccc(C4(N)CCC4)cc3)c(-c3ccccc3)n2n1 | inactive |
| C[C@H]1[C@H](C)CC[C@]2(C(=O)O[C@@H]3O[C@H](CO[C@@H]4O[C@H](CO)[C@@H](O[C@@H]5O[C@@H](C)[C@H](O)[C@@H](O)[C@H]5O)[C@H](O)[C@H]4O)[C@@H](O)[C@H](O)[C@H]3O)CC[C@]3(C)C(=CC[C@@H]4[C@@]5(C)C[C@@H](O)[C@H](O)[C@@](C)(CO)[C@@H]5[C@H](O)C[C@]43C)[C@H]12 | inactive |

| Structure (SMILES) | cytotoxicity call |
| --- | --- |
| C[C@H](CO)N1C[C@H](C)[C@H](CN(C)Cc2ccc(C(=O)Nc3ccccc3N)cc2)OCCCC[C@H](C)Oc2ccc(NC(=O)C3CCCCC3)cc2C1=O | inactive |
| COc1cc(N2CCC(N(C)C)CC2)ccc1Nc1ncc(Cl)c(Nc2ccccc2P(C)(C)=O)n1 | active |
| COc1ccc(S(=O)(=O)Nc2ccc3c(c2)C(=O)N([C@H](C)CO)C[C@@H](C)[C@H](CN(C)C(=O)Nc2ccc4c(c2)OCO4)OCCCC[C@@H](C)O3)cc1 | inactive |
| COc1ccc(NC(=O)N(C)C[C@H]2Oc3ccc(NS(C)(=O)=O)cc3C(=O)N([C@H](C)CO)C[C@H]2C)cc1 | inactive |
| Cc1noc(C)c1NC(=O)N(C)C[C@H]1Oc2ncc(C#CCN(C)C)cc2C(=O)N([C@H](C)CO)C[C@H]1C | inactive |
| Cc1ccc(C(=O)N(CCCN)[C@@H](c2nc3cc(Cl)ccc3c(=O)n2Cc2ccccc2)C(C)C)cc1 | active |
| O=S1(=O)C[C@H](O)[C@@H](N2CCN(CCO)CC2)C1 | inactive |
| C[C@H](CO)N1C[C@H](C)[C@@H](CN(C)C(=O)Nc2cccc3ccccc23)Oc2c(NC(=O)c3nc4ccccc4s3)cccc2C1=O | active |
| C(=N\c1ccccc1)/c1ccc(Oc2ccccc2)cc1 | inactive |
| C=C1C(c2ccc(C)cc2)=CCc2cc(C)cc(C)c21 | inactive |
| C[C@H](CO)N1C[C@H](C)[C@@H](CN(C)C(=O)Nc2cc(F)ccc2F)Oc2cc(/C=C/c3ccccc3)ccc2S1(=O)=O | inactive |
| O=C(Nc1ccc(C(F)(F)F)cc1)Nc1ccc2c(c1)[C@@H]1C[C@@H](CC(=O)N3CCc4ccccc4C3)O[C@H](CO)[C@@H]1O2 | inactive |
| C[C@H](CO)N1C[C@H](C)[C@H](CN(C)S(=O)(=O)c2cccs2)OCCCC[C@H](C)Oc2ccc(NC(=O)Nc3cccc4ccccc34)cc2C1=O | active |
| Cc1cc(-c2cccs2)cc(C)n1 | inactive |
| C[C@@H]1CCCCO[C@@H](CN(C)C(=O)CCCN(C)C)[C@H](C)CN([C@H](C)CO)C(=O)c2cc(NC(=O)Nc3ccc(C(F)(F)F)cc3)ccc2O1 | inactive |
| CC(C)[C@@H](CC[C@@H](C)[C@H]1CC[C@H]2[C@@H]3[C@H](O)C[C@H]4C[C@@H](NCCCNCCCCNCCCN)CC[C@]4(C)[C@H]3CC[C@]12C)OS(=O)(=O)O | active |
| C[C@@H]1CN([C@H](C)CO)C(=O)c2cc(NC(=O)Nc3ccc(F)cc3)ccc2O[C@H]1CN(C)C(=O)Nc1cccc2ccccc12 | inactive |
| C[C@H](CO)N1C[C@H](C)[C@H](CN(C)C(=O)NC2CCCCC2)Oc2cc(-c3cccnc3)ccc2S1(=O)=O | inactive |
| C[C@@H]1CN([C@@H](C)CO)C(=O)c2cc(NC(=O)Nc3ccc(C(F)(F)F)cc3)ccc2O[C@@H](C)CCCCO[C@@H]1CN(C)C(=O)Nc1cccc2ccccc12 | active |
| C[C@H](CO)N1C[C@H](C)[C@@H](CN(C)Cc2ccc(-c3ccccc3)cc2)Oc2ccc(NC(=O)Nc3cccc4ccccc34)cc2C1=O | inactive |
